“And” between values parts separate entries of the source, which are not always exact repeats. Equal values may be shown once. Results filed as inconclusive are left out. The source made the active and inactive calls. The call rests on the fitted dose curve; in most records, active means well fitted cell-killing curve with a large enough effect in the repeat runs; inconclusive means weak or mixed curves, or effect the other way; inactive means flat fitted curve, though single readings scatter.

Experiment [1] is described as follows: cAMP Responsive Elements (CRE) small molecule antagonists, cell-based qHTS assay: qHTS cell viability counter screen (AID 2060913). Further: nearly all actives have a fitted effect of over 40% in size. In a few lines:
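Viability of NKH477-stimulated (0.25 uM final) CRE-bla HEK293T cells is measured by CellTiter-Glo luminescence following 3 hrs compound exposure at 37 C.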
On the technique in general: Quantitative high-throughput screening tests each substance at several concentrations.

Experiment [2] can be described thus: cAMP Responsive Elements (CRE) small molecule agonists, cell-based qHTS assay: qHTS cell viability counter screen (AID 2060914). Further: nearly all actives have a fitted effect of over 50% in size. In a few lines:
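Luminescence read-out (CellTiter-Glo, 30 min RT) of ATP-based viability in CRE-bla HEK 293T cells, run in the same wells as the β-lactamase reporter assay after 3 h compound treatment at 37 °C.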
Potency means the concentration at half of the fitted maximal effect.

Consider `COc1ccc(CO)cc1`, for which the Potency entry in experiment [1] and in experiment [2] was “inactive” throughout.
Take `CC(C)c1ccc(O)cc1`: the Potency entry in experiment [1] and in experiment [2] was “inactive” throughout.
With `CC[C@H]1C[C@H]2[C@@H]3CCC4=CC(=O)CC[C@@H]4[C@H]3CC[C@]2(C)[C@H]1O`, the Potency entry in experiment [1] and in experiment [2] was “inactive” throughout.
Regarding `O=C1CCCCC1Cl` (centres undefined), the Potency entry in experiment [1] and in experiment [2] was “inactive” in each case.
As to `CCCCCCCCSC(=O)Oc1cc(Cl)nnc1-c1ccccc1`, the Potency result in experiment [1] and in experiment [2] was “inactive” each time.
`NNC(=O)c1ccccc1`: the Potency result in experiment [1] and in experiment [2] was “inactive” throughout.
Turning to `C=CC(=O)[O][Sn]([CH2]CCC)([CH2]CCC)[CH2]CCC`, the Potency is 8.63 µM (active) in experiment [1] and 6.86 µM (active) in experiment [2].
For `CCCCCCCCCCCCCCCCCC(=O)O`, in that order: “inactive” and “inactive”.
As to `Cc1cccc(C#N)c1`, the Potency entry in experiment [1] and in experiment [2] was “inactive” each time.
As to `CCOP(=S)(OCC)SCS(=O)(=O)C(C)(C)C`, the Potency entry in experiment [1] and in experiment [2] was “inactive” throughout.
On to `C=C(C)C#N`, for which the Potency result in experiment [1] and in experiment [2] was “inactive” in each case.
For `CC(=O)c1cc2c(cc1C)C(C)(C)C(C)CC2(C)C` (centres undefined), the Potency entry in experiment [1] and in experiment [2] was “inactive” in each case.
As for `NNCc1ccccc1`, the Potency entry in experiment [1] and in experiment [2] was “inactive” throughout.
For `[Cl-].[Cl-].[Hg+2]`, the Potency in experiment [1] is 19.2 µM (active) and 8.63 µM (active); in experiment [2], 21.6 µM (active) and 12.2 µM (active).
Take `CCOc1ccc(N)cc1`: the Potency entry in experiment [1] and in experiment [2] was “inactive” each time.
For `Cc1nn(-c2cc(NS(C)(=O)=O)c(Cl)cc2Cl)c(=O)n1C(F)F`, the Potency result in experiment [1] and in experiment [2] was “inactive” each time.
With `N#CC(C#N)=C(C#N)C#N`, the Potency result in experiment [1] and in experiment [2] was “inactive” in each case.
In the case of `NC(=S)C(N)=S`, the Potency entry in experiment [1] and in experiment [2] was “inactive” throughout.
For `CN(C)C1CSSSC1`, the Potency result in experiment [1] and in experiment [2] was “inactive” throughout.
As to `Cc1cccc(N)c1N`, the Potency entry in experiment [1] and in experiment [2] was “inactive” in each case.
For the compound `N#CC(c1ccccc1)c1ccccc1`, the Potency entry in experiment [1] and in experiment [2] was “inactive” each time.
Consider `C#CC1(O)CCCCC1`, for which the Potency result in experiment [1] and in experiment [2] was “inactive” throughout.

(Values after PubChem BioAssay (Tox21).)
